# PI4K2A block: inhibitors of human PI4K2A | Q9BTU6 | purified PI4K2A, ADP-Glo luminescence, 1 h; active compounds read low | activity change, negative = inhibition, % at 76.9 µM | hit rate 0.13% among 420,000 | AID 1346378; in the data active = activity change below about -50%; inconclusive = mostly about -30% to -49%
#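 PI4K2A activity was measured by ADP-Glo luminescence: enzyme (4 ug/mL stock) and phosphatidylinositol (1.2 mM stock) in Tris pH 7.5/MgCl2/EGTA/Triton X-100 buffer were reacted with ATP (300 microM stock) for one hour at ambient temperature.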
# D3 antag: D3 dopamine receptor (human) antagonism; hit rate 2.5% among 360,000; AID 652054; max response, negative = inhibition, %; D3R cells, DiscoveRx beta-arrestin luminescence, antagonist mode; active compounds read low; in the data active = max response below about -50%; inconclusive = no clear call, values can overlap the other calls
# Target sequence (P35462 whole entry, looked up): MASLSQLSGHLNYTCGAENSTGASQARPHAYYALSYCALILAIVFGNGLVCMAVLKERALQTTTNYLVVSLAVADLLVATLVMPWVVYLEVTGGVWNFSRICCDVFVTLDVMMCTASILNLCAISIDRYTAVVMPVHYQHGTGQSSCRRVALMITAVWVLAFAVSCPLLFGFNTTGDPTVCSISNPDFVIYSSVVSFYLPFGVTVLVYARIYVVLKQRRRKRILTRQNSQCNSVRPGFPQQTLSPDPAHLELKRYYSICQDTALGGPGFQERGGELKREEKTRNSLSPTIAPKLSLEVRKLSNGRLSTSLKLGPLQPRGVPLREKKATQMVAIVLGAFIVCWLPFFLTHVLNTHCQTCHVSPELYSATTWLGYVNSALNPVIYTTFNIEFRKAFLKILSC
#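 Cells expressing the human receptor were seeded at 1500 cells/well, incubated overnight at 37 degrees C in 5% CO2, then exposed to library compounds with dopamine controls for 90 minutes at 37 degrees C before luminescent detection.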
# Akt phos inh: blocks phosphorylation of Akt. Neuro2A IGF-stimulated pAkt S473 HTRF, 20 min; active compounds read low. activity change, % for hits at 50 µM. hit rate 0.32% among 360,000; in the data active = activity change below about -80%; inconclusive = mostly about -51% to -80%
#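 Single-point screen (50 µM final compound) in Neuro2A cells stimulated 20 min with 6 nM IGF at 37 deg C. After lysis, Ser473-phosphorylated Akt read by HTRF (ex 330 nm, em 615/665 nm) as the 665/615 ratio.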
# DRD3 agonist: activates the human D3 dopamine receptor; P35462; D3R DiscoveRx beta-arrestin cells, luminescence, 90 min; max activation, %; hit rate 0.58% among 410,000; in the data active = max activation above about 30%
#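 Agonist mode: compounds and dopamine controls were applied to plated cells for 90 min at 37 degrees C after an overnight attachment at 1500 cells/well. Luminescent read-out followed 30 - 60 minutes at room temperature with DiscoveRx detection reagent.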
# LDHA block: inhibitors of human lactate dehydrogenase A; P00338; purified LDHA, NADH/diaphorase-resazurin fluorescence; active compounds read low; activity change, % (values are at about 110 or 230 µM); hit rate 0.15% among 480,000; in the data active = activity change below about -30%; inconclusive = mostly about -25% to -30%
#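 Remaining NADH was detected by diaphorase (0.133 mg/mL) converting 37 µM resazurin to fluorescent resorufin, read at 0 and 20 minutes. The preceding 5-minute room-temperature reaction used 2 nM LDHA, 0.2 mM sodium pyruvate and 0.06 mM NADH at pH 7.4.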
# RGS4 inh: human RGS4 inhibition | AID 504845 | Potency, µM (doses to about 114 µM), hits mostly inhibitors | hit rate 0.039% among 390,000 | P49798 | Transcreener GDP fluorescence polarization, RGS4-accelerated GTP hydrolysis; active = well fitted inhibition curve with a large enough effect; inconclusive = small, poorly fitted or top-dose-only effect; inactive = no such curve, though single readings can be large or run the other way; note: nearly all actives have a fitted effect of over 75% in size
# Target sequence (P49798 whole entry, looked up): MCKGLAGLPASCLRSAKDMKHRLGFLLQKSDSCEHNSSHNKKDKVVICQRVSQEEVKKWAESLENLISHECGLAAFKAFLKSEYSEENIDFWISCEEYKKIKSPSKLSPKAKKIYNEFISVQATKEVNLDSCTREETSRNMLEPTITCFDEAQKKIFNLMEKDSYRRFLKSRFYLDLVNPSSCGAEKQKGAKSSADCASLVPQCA
#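 MLSMR compounds (23 nl, pin-transferred) preincubated 10 min at room temperature with a 500nM (2x) first reagent, then RGS4 at 900nM (2x) plus Transcreener GDP mix added; fluorescence polarization (620/688 nm) read before and after 90 min at 30 °C.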
# Numbers stand for hits; i = inactive; ? = inconclusive; nt = no result given. Most compounds without a hit are left out; they make up all but 2.8% or so of the library.
SMILES,PI4K2A block,D3 antag,Akt phos inh,DRD3 agonist,LDHA block,RGS4 inh
S=c1nc(-c2cccc(Cl)c2)[nH][nH]1,i,-55,i,i,i,i
CCC(=O)OCCNc1cc(Sc2nc3ccccc3s2)c2nonc2c1[N+](=O)[O-],i,-87.8,i,i,i,?
C=CCc1ccc(OCCCNC2CCCC2)c(OC)c1,i,i,i,i,i,i
S=C(NCc1ccccc1Cl)Nc1ccccc1,nt,nt,nt,nt,i,nt
COc1ccc(-c2cc(C(=O)Nc3ccc(OC)c(OC)c3)[nH]n2)c(C)c1,i,-59.7,nt,i,i,nt
Cc1ccccc1NC(=O)C(C#N)C(=O)/C=C/c1ccccc1 (centres undefined),nt,nt,nt,nt,i,nt
CC(C)(C)c1ccc(-c2nnc3sc(-c4ccc5c(c4)OCO5)nn23)cc1,nt,nt,nt,nt,i,nt
Cc1ccccc1NC(=O)NCCCN1CCN(c2ccccc2)CC1,i,?,i,49.6,i,i
CC(=O)Nc1sc2c(c1-c1nc3ccccc3s1)CCN(C(C)C)C2,i,-116,i,i,i,i
CC(=O)Oc1c(C)c2c3c(c1OC(C)=O)[C@@H](C)CC[C@@H]3[C@@H](C)C[C@H]2C=C(C)C,i,i,i,43,i,i
CCn1c(COc2ccccc2)nnc1SCC(=O)N1CCc2ccccc2C1,nt,nt,nt,nt,i,nt
Cc1[nH]n(-c2ccc([N+](=O)[O-])cc2)c(=O)c1C=NCCN1CCN(C(=O)c2ccc(Br)cc2)CC1,i,-65,-102%,i,i,i
COc1cccc(NC(=S)N(CCCN2CCOCC2)C(C)c2cc3ccccc3o2)c1 (centres undefined),i,-54.6,i,i,i,i
CCN1CCN(CCCNC(=O)c2cc3cc4ccc(OC)cc4nc3o2)CC1,i,i,i,i,i,i
O=c1oc2cc(Oc3c([N+](=O)[O-])cc(C(F)(F)F)cc3[N+](=O)[O-])ccc2c2c1CCCC2,i,-90,i,i,i,i
COc1ccc2cnn(CC(=O)Nc3cc(F)cc(F)c3)c(=O)c2c1OC,nt,nt,nt,nt,i,nt
Cc1ccc(C)c(OCc2ccc(-c3nc(C#N)c(N(C)C)o3)o2)c1,nt,nt,nt,nt,i,nt
Cc1ccc(C)c(C(=O)CCC(=O)NC23CC4CC(CC(C4)C2)C3)c1,nt,nt,nt,nt,i,nt
O=C(O)/C=C/c1ccc(-c2ccccc2F)o1,nt,nt,nt,nt,i,nt
NC(=S)NN=C1CCCCCCCCCCC1,nt,nt,nt,nt,i,nt
Nc1cc(CN2C(=O)c3ccccc3C2=O)cc(Cl)c1O,i,i,i,31,i,i
CC(O)CNCCCOc1ccc(Cl)cc1C(C)(C)C (centres undefined),i,-52.7,i,i,i,i
Clc1cccc(CNCCCSc2ncccn2)c1Cl,i,-69.5,i,i,i,i
O=C(NCCCN1CCN(CCCNC(=O)c2ccccc2F)CC1)c1ccccc1F,i,-51.3,i,i,i,i
COc1ccc(C(=O)Nc2nc3ccc(S(C)(=O)=O)cc3s2)cc1,i,i,-85%,i,i,i
SMILES,PI4K2A block,D3 antag,Akt phos inh,DRD3 agonist,LDHA block,RGS4 inh
CCc1nnc(NS(=O)(=O)c2ccc(NC(=S)NC(=O)/C=C/c3ccc(OC)cc3)cc2)s1,i,-72.8,i,i,i,?
Cc1ccc2[nH]nc(C(=O)N3CCCC(C(=O)c4ccc(Cl)cc4)C3)c2c1 (centres undefined),i,i,i,34,i,i
Cc1cc(Oc2ccccc2)nc(SCC(N)=O)n1,i,-77.7,i,i,i,i
CCc1nc(CN2C(=O)COc3ccc(S(=O)(=O)NC4CCCCCCC4)cc32)no1,nt,nt,nt,nt,i,nt
CCn1c(-n2nc(C)cc2C)nc2c1c(=O)n(Cc1ccccc1F)c(=O)n2C,nt,nt,nt,nt,i,nt
CCN(CC)C(=O)[C@H]1CC(CC(=O)NCCc2ccccn2)C(=O)N2CCc3c([nH]c4ccccc34)[C@]12C (some centres undefined),i,-54.5,i,i,i,i
CCc1nnc(NS(=O)(=O)c2ccc(NC(=S)NC(=O)/C=C/c3ccccc3)cc2)s1,i,-67.9,i,i,i,i
COc1ccccc1CN=C1NC(=O)C(CC(=O)Nc2ccc(C(C)=O)cc2)S1 (centres undefined),i,i,i,53,i,i
O=C(C1CCC(C(=O)N2CCc3ccccc32)CC1)N1CCc2ccccc21 (centres undefined),i,-59,i,i,i,i
CN(Cc1ccccc1)c1nc2c(c(=O)[nH]c(=O)n2C)n1CCOc1ccccc1,i,i,-124.2%,i,i,i
Cc1ccc2nc(-c3ccc(F)cc3)nc(SCC(=O)NCC3CCCO3)c2c1 (centres undefined),i,i,i,i,i,i
CN(C)c1ccc(Cc2cc3c(O)ccc(O)c3cc(Cc3ccc(N(C)C)cc3)c2=O)cc1,-56,-51,i,i,i,?
CCOc1ccc(OCc2cccc(C(=O)OCC3CCCO3)c2)cc1 (centres undefined),nt,nt,nt,nt,i,nt
COc1ccc2cc(C(=O)NCC(C)N3CCCC3)c(C)nc2c1 (centres undefined),nt,nt,nt,nt,i,nt
CCCC(=O)Oc1ccc2c(=O)c(Oc3ccccc3Br)c(C(F)(F)F)oc2c1,nt,nt,nt,nt,i,nt
C#CCOCCOCCOCCNc1nc(N2CCN(C(=O)CCCCCCCCCCNC(=O)[C@H](CCCCN)n3cc(CCO)nn3)CC2)nc(N2CCN(C(=O)CCCCCCCCCCNC(=O)[C@H](CCCN=C(N)N)n3cc(C[C@@H](C)CC)nn3)CC2)n1,i,?,i,i,i,?
Cc1c(C(=O)NCC(c2ccco2)N2CCCC2)sc2ccccc12 (centres undefined),i,-64.3,i,i,i,i
CCN1CCN(C(=O)c2ccc(-n3nc(C)c(-c4ccc(F)cc4)c3NC(C)=O)cc2)CC1,nt,nt,nt,nt,i,nt
C=CCNCCCOc1ccc(C)cc1Br,i,?,i,i,i,i
Cc1ccccc1C(=O)Nc1cccc(NC(=O)CC23CC4CC(CC(C4)C2)C3)c1,nt,nt,nt,nt,i,nt
O=P(c1ccccc1)(c1ccccc1)c1ccccc1C(Br)Br,i,-67,i,i,i,nt
NC(=O)C1CCN(C(=O)Cn2ccc3c(Br)cccc32)CC1,nt,nt,nt,nt,i,nt
C=CCc1cccc(OC)c1OCCOCCn1ccnc1,i,i,i,i,i,i
O=C(/C=C/c1ccco1)Nc1ccc2oc(-c3ccccc3F)nc2c1,nt,nt,nt,nt,i,nt
CC1CCN(C(=O)N2c3ccccc3Sc3ccccc32)CC1,i,i,i,i,i,i
SMILES,PI4K2A block,D3 antag,Akt phos inh,DRD3 agonist,LDHA block,RGS4 inh
O=C(CNC(=O)c1ccccc1F)NNC(=O)c1ccccc1O,i,-59.5,i,i,i,i
Nc1nccnc1C(=O)NCC1CCOC1 (centres undefined),nt,nt,nt,nt,i,nt
CCCCOC(=O)c1ccc(NC(=O)c2cc(=O)c3cc(C)c(C)cc3o2)cc1,nt,nt,nt,nt,i,nt
Cn1c(-c2ccccc2)c(C(=O)CCl)c2ccccc21,i,-51.3,i,i,i,i
Cc1ccc(CN2CCC(C(=O)NCCC(C)C)CC2)o1,i,-64.3,i,i,i,i
COc1cc(/C=C/c2ccc3cccc([N+](=O)[O-])c3n2)ccc1O,nt,nt,nt,nt,i,nt
O=C(Nc1ccc(F)c(Cl)c1)c1ccc[n+]([O-])c1,nt,nt,nt,nt,i,nt
c1ccc(-c2nn3c(C4CCCCC4)nnc3s2)nc1,i,?,i,i,i,i
CCN1CCN(Cc2ccc(NC(=O)c3ccc(C)c(NC(=O)c4ccc5n[nH]nc5c4)c3)cc2C(F)(F)F)CC1,i,?,i,i,i,i
COc1cnc(-c2ccccn2)nc1Sc1c(Cl)cccc1Cl,i,-65,i,i,i,i
